Data as given in ChEMBL document CHEMBL4513135, “CO-ADD screening of IQOG CSIS (Spain) compounds”.
Entries with a potency or affinity are not part of this list.

Columns and labels:
Klebsiella pneumoniae = conditions: Concentration 32 ug.mL-1; ASSAY_TEST Inhibition of Bacterial Growth; detection method Absorption (OD600); MEDIA CAMHB; plate type 384well; NBS; CORNING #3640; time 18 hr
Candida albicans = conditions: 32 ug/mL
Cryptococcus neoformans = conditions: Concentration 32 ug.mL-1; ASSAY_TEST Inhibition of Fungal Growth; detection method Resazurin; Absorption (OD600-OD570); plate type 384well; NBS; CORNING #3640

| Structure (SMILES) | Inhibition (Klebsiella pneumoniae) | Inhibition (Candida albicans) | Inhibition (Cryptococcus neoformans) |
| --- | --- | --- | --- |
| CNC(=O)c1c(Cl)c2cc(OCc3ccccc3)ccc2n1C | 13.13% | 4.9% | -46.6% |
| N#C/C(=C\c1ccccc1Cl)C(=O)c1ccccc1 | 13.98% | 10.6% | -6.26% |
| C=C=CCN(C)Cc1cc2ccccc2n1C.O=C(O)C(=O)O | 9.39% | 1.88% | -29.39% |
| Cc1ccc(C2c3c(nc4c(c3N)CCCC4)Oc3ccc4ccccc4c32)cc1 (stereo not given) | 2.87% | 1.23% | 2.32% |
| CC1Cc2c(Cl)nc3nc4c(c(N)c3c2NC1=O)CCCC4 (stereo not given) | 8.15% | 2.83% | -81.78% |
| Cc1ccc(CNNC(=O)c2cc3ccccc3n2C)cc1 | -14.45% | 1.69% | -0.2% |
| O=C(NCc1ccccc1)c1cc2ccccc2[nH]1 | 1.5% | -0.44% | -6.86% |
| N#Cc1c(N)nc(N)c(C#N)c1-c1ccccc1 | 13.82% | 1.47% | -29.88% |
| CC(=O)CCc1c[nH]c2ccccc12 | 20.76% | 1.89% | -0.29% |
| C/C(=N\NC(=O)c1cc2ccccc2n1Cc1ccccc1)C1CC1 | 4.04% | 0.9% | -0.08% |
| C#CCN(C)Cc1cc2cc(O)ccc2n1C.Cl | 13.12% | 2.77% | -73.69% |
| N#Cc1c(-c2ccccc2)c2c(ccc3ccccc32)oc1=O | 13.16% | 0.36% | -9.44% |
| CCOC(=O)C1=C(C)NC(N)=C(C#N)C1c1ccc(OC)cc1 (stereo not given) | 13.36% | 5.45% | -57.77% |
| Cc1ccc(C2C(C#N)=C(N)Oc3c2ccc2ccccc32)cc1 (stereo not given) | 1.87% | -0.54% | -6.98% |
| CCOC(=O)c1cc2cc(OC(=O)Oc3ccc([N+](=O)[O-])cc3)ccc2[nH]1 | 0.96% | 0.86% | -63.93% |
| N#Cc1cc(C#N)c(NCCCCC2CCN(Cc3ccccc3)CC2)nc1N | 18.34% | 1.01% | -105.28% |
| COC(=O)C(=Cc1ccc(OC)cc1)NC(=O)c1ccccc1 | 13.3% | 6.47% | -1.73% |
| CCCC(C)NNC(=O)Cc1c[nH]c2ccccc12 (stereo not given) | 6.53% | 0.38% | 5.38% |
| COc1ccc(C2c3c(ccc4ccccc34)OC(=N)C2(Br)C#N)cc1OC (stereo not given) | 2.61% | 7.63% | -66.17% |
| CC1=C(C(=O)N2[C@@H]3C[C@H]4CCC3(CS2(=O)=O)C4(C)C)C(c2ccccc2)C(C#N)=C(N)O1 (stereo not given in full) | 14.51% | 3.41% | -6.44% |
| CC#CCN(Cc1ccccc1)c1nc(N)c(C#N)c(-c2ccccc2)c1C#N | -4.62% | 3.12% | -26% |
| Br.C#CCNCc1ccccc1 | 12.8% | -0.33% | -4.9% |
| O=C(Cc1c[nH]c2ccccc12)NNCCc1ccccc1 | 0.81% | 1.99% | -0.59% |
| N#Cc1cc2c(N)c3c(nc2nc1Cl)CCN(Cc1ccccc1)C3 | 13.32% | 2.4% | -88.69% |
| COc1ccc2c(c1)cc(C(=O)O)n2C | 11.78% | 31.1% | -23.41% |

| Structure (SMILES) | Inhibition (Klebsiella pneumoniae) | Inhibition (Candida albicans) | Inhibition (Cryptococcus neoformans) |
| --- | --- | --- | --- |
| CC(=O)O[C@H]1CC[C@H](NC(=O)c2ccccc2)CC1 | 10.24% | 3.3% | -39.27% |
| CCOC(=O)C1=C(C)OC(N)=C(C#N)C1c1ccco1 (stereo not given) | 6.85% | 1.71% | -29.39% |
| Cl.Nc1c2c(nc3c1C(c1ccccc1)c1ccc4ccccc4c1O3)CCCC2 (stereo not given) | 22.34% | 1.77% | -1.1% |
| Cl.NNN1CCc2ccccc21 | 17.38% | 2.29% | -9.55% |
| O=C(N/N=C/Cc1ccccc1)c1cc2ccccc2[nH]1 | 10.16% | -1.49% | -3.25% |
| CCOc1nc(N)c(C#N)c(-c2ccccc2)c1C#N | 4.68% | 1.61% | -46.51% |
| COc1ccc2c(c1)cc(CN(C)C)n2C | 9.15% | -0.31% | -1.62% |
| O=C(NNC(Cc1ccccc1)Cc1ccccc1)c1cc2ccccc2[nH]1 | 6.36% | -2.25% | -1.71% |
| O=C(Cc1c[nH]c2ccccc12)NN=C1CCCCCC1 | -21.31% | 1.07% | -2.54% |
| Cc1nc(Nc2ccccc2)c2cnn(-c3ccccc3)c2n1 | 17.53% | 0.68% | -5.65% |
| O=C1NC(=S)N/C1=C\c1ccccc1 | 18.56% | 0.81% | -1.21% |
| N#CC1=C(N)Oc2ccc3ccccc3c2C1c1ccccc1 (stereo not given) | 9.26% | 1.08% | -36.46% |
| CC#CCN(Cc1ccccc1)c1nc(N)c(C#N)cc1C#N | -9.03% | 3.48% | -21.6% |
| COc1ccc(-c2cc(-c3cc4ccc(F)cc4nc3Cl)cc(=O)[nH]2)cc1 | -16.09% | 1.94% | -21.89% |
| CC#CCN(C)Cc1cc2cc(OCc3ccccc3)ccc2n1C.O=C(O)C(=O)O | 22.38% | 3.08% | -0.27% |
| N#Cc1c(N)nc(NCc2ccccc2)c(C#N)c1-c1ccccc1 | -1.47% | 0.34% | -28.27% |
| COC(=O)C(=Cc1ccccc1)NC(=O)c1ccccc1 | 12.18% | 0.5% | -5.65% |
| C/C(Cc1ccccc1)=N\NC(=O)c1c[nH]c2ccccc12 | -16.37% | 5.16% | 2.61% |
| c1ccc(Cn2ccc3ccccc32)cc1 | 13.32% | 4.28% | -3.9% |
| Cn1cc(C(=O)NN)c2ccccc21 | 3.16% | 4.47% | 7.89% |
| N#CC1=C(Cl)Oc2c(ccc3ccccc23)C1c1ccccc1[N+](=O)[O-] (stereo not given) | 5.03% | 3.33% | -51.56% |
| COc1cccc(C2C(C#N)=C(N)Oc3ccc4ccccc4c32)c1 (stereo not given) | 12.24% | 1.77% | -37.42% |
| CCC(CC)NNC(=O)c1c[nH]c2ccccc12.Cl | 14.64% | 1.1% | 4.78% |
| CCOC(=O)c1c[nH]c2ccc(OC)cc12 | 1.49% | 3.61% | -7.29% |
| Cc1cnc2ccc(Cl)cn12 | 22.77% | 0.97% | 1.56% |

| Structure (SMILES) | Inhibition (Klebsiella pneumoniae) | Inhibition (Candida albicans) | Inhibition (Cryptococcus neoformans) |
| --- | --- | --- | --- |
| CCOC(=O)C1=C(C)OC(N)=C(C#N)C1c1ccc([N+](=O)[O-])cc1 (stereo not given) | 12.45% | -0.07% | -64.89% |
| NNC(=O)c1c[nH]c2ccc(OCc3ccccc3)cc12 | 3.4% | 1.23% | 0.02% |
| N#CC1=C(N)Oc2c(ccc3ccccc23)C1c1ccc(O)cc1 (stereo not given) | 6.16% | 0.86% | -59.36% |
| CCOC(=O)/C(C#N)=C\c1ccc([N+](=O)[O-])cc1 | 10.6% | 5.79% | -3.2% |
| C=C1CN(C)c2c(C#N)cc(C#N)c(=N)n21 | 9.83% | 2.03% | -52.46% |
| CC/C(C)=N/NC(=O)Cc1c[nH]c2ccccc12 | 0.18% | -0.57% | -5.32% |
| Cl.NC1(C(=O)O)CC1c1ccccc1 (stereo not given) | 9.92% | 1.66% | -5.74% |
| CCCCCCC(C)NNC(=O)c1cc2ccccc2[nH]1 (stereo not given) | -31.72% | 3.47% | -2.85% |
| CSC1=NC(=Cc2cn(C(c3ccccc3)(c3ccccc3)c3ccccc3)c3ccccc23)C(=O)N1C | -25.3% | -0.44% | -10.07% |
| O=C(COc1ccc2ccccc2c1)NNCc1c[nH]c2ccccc12 | 9.52% | 3.01% | -4.32% |
| COc1ccc(/C=C2/N=C(c3ccccc3)OC2=O)cc1OC | -24.56% | -0.31% | -8.84% |
| Nc1c2c(nc3c1c1ccccc1n3Cc1ccccc1)CCCC2 | 9.09% | 1.09% | -84.21% |
| O=C1NC(=O)C(=Cc2ccccc2)N1 | 12.73% | -0.05% | -1.42% |
| N#Cc1c(Cl)nc(N2CCCCC2)c(C#N)c1-c1ccccc1 | -24.06% | 3.22% | -3.56% |
| Cl.Cl.Cn1c(CNc2ccccc2)cc2cc(OCCCC3CCN(Cc4ccccc4)CC3)ccc21 | 5.5% | 1.7% | -74.16% |
| N#CC1=C(Cl)Oc2c(ccc3ccccc23)C1c1ccc([N+](=O)[O-])cc1 (stereo not given) | 16.96% | 10.5% | -69.24% |
| O=C(Cc1c[nH]c2ccccc12)N/N=C/c1ccco1 | 10.08% | -1.03% | -6.47% |
| CCOC(=O)c1cc2c(N)c3c(nc2nc1C)CCCC3 | -0.45% | 0.86% | -82.76% |
| COc1ccc(C=C2N=C(SC)N(C)C2=O)cc1 | -13.67% | 0.01% | -7.91% |
| N#Cc1c(Cl)nc(NC2CCN(Cc3ccccc3)CC2)c(C#N)c1-c1ccccc1 | 0.34% | -0.87% | -53.1% |
| Cc1ccc(/C=C(\C#N)C(=O)c2ccccc2)cc1 | 11.17% | 1.76% | -10.05% |
| CCOC(=O)c1c[nH]c2ccc(OCc3ccccc3)cc12 | 12.72% | 0.34% | -4.09% |
| COC(=O)C1(NC(=O)c2ccccc2)CC1c1ccccc1 (stereo not given) | 3.5% | 0.07% | -1.1% |
| CCOC(=O)C1=C(C)NC(N)=C(C#N)C1c1ccc([N+](=O)[O-])cc1 (stereo not given) | 14.21% | 2.04% | -47.11% |
| N#Cc1c(N)nc(NCCCC2CCN(Cc3ccccc3)CC2)c(C#N)c1-c1ccccc1 | 32.61% | 1.5% | -34.35% |
